# From PubChem BioAssay
# tim10-1 inh: tim10-1 yeast growth inhibition. S. cerevisiae tim10-1 ts strain growth, BacTiter-Glo, 24 h. inhibition, % at 20 µM. actives 2.2% (n = 330,000). AID 463190;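 active means inhibition of at least 40%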;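 further: mutant grown at 25 °C; 0% = DMSO wells with yeast and 100% = wells holding no yeast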
# TIM10 inh: TIM10 yeast growth inhibition | AID 463195 | inhibition, % at 10 µM | S. cerevisiae TIM10 strain growth, BacTiter-Glo luminescence, 24 h | actives 1.4% (n = 330,000);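 active means inhibition of 40% or more at the single tested concentration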;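 further: wild-type TIM10 isogenic control strain grown at permissive 25 °C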
# NLRP3 yeast inh: inhibitors of NALP3 inflammasome in yeast; Yeast reconstituted NLRP3/ASC/caspase-1, beta-gal luminescence, 24 h; inhibition, % at 10 µM; actives 0.39% (n = 330,000); AID 2825;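 active means inhibition of 50% or more; inactive means inhibition below 50%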;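 further: plate controls were induced DMSO wells for no effect and uninduced yeast grown without galactose for full effect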
# tim23-1 inh: tim23-1 yeast growth inhibition. S. cerevisiae tim23-1 growth, BacTiter-Glo luminescence, 24 h. inhibition, % at 20 µM. actives 1.3% (n = 330,000);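 active means growth inhibition of the mutant yeast at or above 50%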;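 further: temperature-sensitive mutant grown at 25 °C; plate controls were DMSO-treated mutant yeast for no effect and medium wells lacking yeast for full effect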
# NALP1 yeast inh: NALP1 inhibition | S. cerevisiae NALP1/ASC/caspase-1 growth, X-gal OD620, 72 h | inhibition, % at 10 µM | actives 0.61% (n = 280,000) | AID 2071; in the data active means inhibition mostly above about 24%, no sharp cut-off; inactive means mostly below about 32%
# tim10-1 conf: confirmation of tim10-1 mutant yeast growth inhibitors. shares compounds with tim10-1 inh. S. cerevisiae tim10-1 ts strain growth, BacTiter-Glo, 24 h. AID 463213. actives 56% (n = 7,400). inhibition, % at 20 µM;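 active means inhibition of yeast growth at or above a set limit in either of two repeat tests at 20 µM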;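 further: tim10-1 mutant grown at permissive 25 °C to find synthetic lethal compounds; 0% = DMSO yeast wells and 100% = medium wells without yeast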
# * = called active by the depositor; · = no result given. In the library only some 4% were active in any assay of this set; here they are far more common.
SMILES,tim10-1 inh,TIM10 inh,NLRP3 yeast inh,tim23-1 inh,NALP1 yeast inh,tim10-1 conf
CCN(CC)C(=O)CSc1nnc(CNc2ccc(F)cc2)o1,5,-5,-4,-3,2,·
O=C(/C=C/c1cccc([N+](=O)[O-])c1)NCc1ccccc1,6,11,17,11,-23,·
CCOc1ccc(NC(=S)NNc2ccnc3cc(Cl)ccc23)cc1,47*,14,5,9,1,4
COc1ccc(Cl)cc1NC(=O)C1CCCN(c2ncnc3c2nc2n3CCCCC2)C1 (centres undefined),56*,24,11,36,7,23
CCNC(=S)Nc1ccc(N(c2ccccc2)C(C)C)cc1,42*,5,10,19,0,28
Cc1oc(-c2ccccc2F)nc1CSCC(=O)NC1CCC(C)CC1 (centres undefined),40*,6,12,28,14,-7
COc1ccccc1CN1CCNC(=O)C1CC(=O)NC1Cc2ccccc2C1 (centres undefined),23,21,5,23,6,·
Cc1ccc(C(=O)O/N=C(\N)c2cccc([N+](=O)[O-])c2)cc1,52*,39,20,25,-40,72*
O=C(C1CC1)N1CCc2cc(Br)cc(S(=O)(=O)N3CCN(c4ccccn4)CC3)c21,44*,10,20,28,36,37*
O=C(OCc1cccc(C(F)(F)F)c1)c1cc(S(=O)(=O)N2CCOCC2)ccc1F,33,-9,19,31,·,·
Cc1cccc2sc(NC(=O)C3c4ccccc4Oc4ccccc43)nc12,41*,33,-1,36,7,33*
Cc1cc(C)c(C)c(S(=O)(=O)ON2C(=O)c3ccccc3C2=O)c1C,59*,27,23,36,35,61*
CCc1nnc(NC(=O)CSc2ccc(-c3nc4ccc(C)cc4[nH]3)cn2)s1,10,11,20,3,14,·
CC(=NC1CCCCC1)C1=C(O)c2ccccc2C1=O,41*,22,24,34,6,6
O=C(CSCc1ccc([N+](=O)[O-])cc1)Nc1ccccc1C(=O)O,-4,-9,4,4,11,·
COC(=O)C[C@H]1c2cc(F)cc(F)c2S(=O)(=O)N1C1CCN(Cc2ccccc2)CC1,3,2,-2,3,·,·
Cc1ccccc1N1C(S)=C(C#N)C(=O)NC12CCCCC2,2,4,-2,-3,6,·
CN1CCN(CCCN2c3ccccc3Sc3ccc(C(F)(F)F)cc32)CC1,42*,27,32,17,36,26
CC1CCCCN1C(=O)C1CCN(c2nc(-c3ccccc3)nc3c2CCC3)CC1 (centres undefined),56*,16,15,49,12,10
COc1ccccc1-c1ccc(/C=C2\C=CC(=O)O2)o1,48*,27,17,23,-2,36*
Cc1ccc(C2c3c(C)nn(-c4ccc([N+](=O)[O-])cc4)c3N=C3C(=O)Nc4ccccc4N32)cc1 (centres undefined),8,23,28,16,4,·
CCn1c(-c2ccccc2)c(C(=O)CC#N)c2ccccc21,42*,25,4,32,-7,30*
CCCCCCCCCC(=O)N[C@@H]1c2cc(OC)c(OC)cc2C[C@H]1O,19,0,·,37,·,·
CC1CCCC(C)N1/N=C/C=C/c1ccccc1[N+](=O)[O-] (centres undefined),41*,9,-4,19,11,13
COc1ccc2c(c1OC)C(=O)N1N=C(c3ccc(Cl)cc3)CC21 (centres undefined),46*,31,34,39,27,33*
SMILES,tim10-1 inh,TIM10 inh,NLRP3 yeast inh,tim23-1 inh,NALP1 yeast inh,tim10-1 conf
Cc1cccc2c3c([nH]c12)CCNC3,5,3,9,-4,15,·
CC(=O)Nc1ccc(-c2csc(Nc3ccccn3)n2)cc1,62*,-26,2,-6,·,-39
Cc1nc(-c2ccccc2)sc1-c1n[nH]c(=S)n1C,48*,26,11,38,-8,12
Cc1cc(NC(=S)N(CCN2CCOCC2)Cc2ccccc2F)ccc1Cl,44*,32,5,25,2,16
S=C(NCC1CCCO1)Nc1ccc(Cl)c(Cl)c1 (centres undefined),41*,38,-4,29,-8,26
CS(=O)(=O)Nc1ccc(C2=NN(C(=O)c3ccco3)C(c3ccco3)C2)cc1 (centres undefined),-6,-1,18,7,5,·
Cc1ccccc1N1CCN(S(=O)(=O)c2nnc(NC(=O)c3ccco3)s2)CC1,46*,31,10,35,13,9
O=C(c1cc2ccccc2oc1=O)N(c1ccc(Cl)cc1)C1C=CS(=O)(=O)C1 (centres undefined),12,-8,15,15,7,·
Cc1cc(C)c(OCC(=O)Nc2ccc(NC(=O)c3ccco3)cc2)c([N+](=O)[O-])c1,·,·,·,·,22,·
CCSC1(SCC)N=C(N)C2(C#N)C(c3ccc(OC)c(OC)c3OC)C12C#N (centres undefined),61*,33,19,14,·,62*
CCOC(=O)c1ccc(N=c2sc(C(=O)OC)cc(=O)n2-c2ccc(C(=O)OCC)cc2)cc1,15,24,9,20,33,·
Fc1ccc(CSc2nnc(-c3cccnc3)n2Cc2ccco2)cc1,28,24,-7,15,27,·
Cc1onc(-c2ccc3c(c2)OCO3)c1-c1ccc2[nH]ccc2c1,54*,-13,17,-6,-2,40*
CC(NC(=O)c1c(O)c2ccccc2[nH]c1=O)c1ccccc1 (centres undefined),-50,-18,36,14,8,·
CCCC(=O)NC(c1ccc(OC)cc1)c1ccc2cccnc2c1O (centres undefined),34,21,3,21,5,·
COc1ccc(NC(=S)/N=C(\N)Nc2nc(C)c3ccc(C)cc3n2)cc1,40*,29,29,13,12,26
CCOC(=O)Nc1ccc2c(CNC(C)c3ccccc3OC)cc(=O)oc2c1 (centres undefined),47*,15,15,32,14,22
CC(C)=CCC/C(C)=C/Cc1c(O)ccc(C(=O)/C=C/c2ccc(O)cc2)c1O,-60,15,24,1,19,·
CCOC(=O)c1sc(Nc2cccc(C)c2C)nc1C,43*,32,8,27,-4,32*
Cc1ccn2cc(C(=O)Nc3nnc(C)s3)nc2c1,20,20,12,25,7,·
Nc1ccccc1Nc1cc(-c2cccc(Cl)c2)nn1-c1ccccc1,40*,26,31,38,22,34*
Cc1ccc(-c2cc(-c3ccccc3)c3c(N)c(S(C)(=O)=O)sc3n2)cc1,49*,34,11,24,-4,43*
O=C(Cc1ccc(S(=O)(=O)N2CCOCC2)s1)Nc1cc(Cl)ccc1Cl,44*,23,-2,34,·,36*
Cc1ccsc1C1NC(=O)c2c(sc3c2CCCC3)N1 (centres undefined),48*,38,-8,48,-84,35*
O=C(c1sc2ccccc2c1Cl)N1CCN(c2ccccc2F)CC1,42*,3,8,30,11,28
O=C(CSc1nnc(COc2ccccc2)n1-c1ccccc1)c1ccccc1,40*,0,-5,26,-1,14
